Experimental data from PubChem BioAssay (EPA / NIEHS).
Several values for one entry are separate records, joined by “and”; a condition that tells them apart may be missing. Identical values can stand only once. Results filed as inconclusive are left out. A structure can be active in one record and inactive in another. Activity calls are given as the source filed them. The calls were made as follows, unless noted: active = hit-call score of the fitted dose curve at least 0.9, where 1 is the maximum; inconclusive = response in the unintended direction; inactive = score below 0.9.

Experiments:
[1] = biological target: human Dopamine Transporter (DAT), SLC6A3 (gene 6531) (UniProt Q01959); assay: NVS_TR_hDAT: NovaScreen (NVS) Transporter Assay for human Dopamine Transporter (DAT) (AID 2283374);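 also: activity means loss of bound radioligand signal relative to DMSO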
Outline: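 Duplicate single-point screening at 25 uM preceded concentration-series follow-up of actives. Binding was measured by competitive displacement of a radioligand from DAT protein, filter-counted by scintillation 1 h after dosing. Decrease relative to DMSO taken as activity.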

[2] = biological target: Agonist Androgen Response Element (ARE), AR (gene 367) (UniProt P10275); assay: OT_AR_ARELUC_AG_1440: Odyssey Thera (OT) 24-hour CHO-K1 Luciferase Assay for Agonist Androgen Response Element (ARE) (AID 2283379)
Outline: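 Readout: luciferase bioluminescence from CHO-K1 ARE-luc cells, measured 24 h post-dosing; agonism = increased mean luminescence vs DMSO controls, fitted in positive direction.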

[3] = biological target: Estrogen receptor (Homo sapiens) (UniProt P03372); assay: OT_ERa_GFPERaERE_0480: Odyssey Thera (OT) 8-hour HeLa Transcription Induction Assay for Estrogen Receptor (AID 2283381; active = hit-call score of the fitted dose curve at least 0.9, where 1 is the maximum; inactive = score below 0.9)
Outline: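 An 8 h HeLa transcription-induction format with a GFP reporter under ERE control, read by fluorescence microscopy; single endpoint fitted positively with DMSO as baseline.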

[4] = biological target: Estrogen receptor (Homo sapiens) (UniProt P03372); assay: OT_ERa_GFPERaERE_0120: Odyssey Thera (OT) 2-hour HeLa Transcription Induction Assay for Estrogen Receptor (AID 2283382)
Outline: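 Two-hour compound treatment of HeLa cells preceded microscopy imaging of an inducible fluorescent reporter. Image-based quantification gave one endpoint, analysed for signal increase relative to DMSO controls.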

[5] = biological target: Bile acid receptor (Homo sapiens) (UniProt Q96RI1); assay: OT_FXR_FXRSRC1_0480: Odyssey Thera (OT) 8-hour HEK293T Protein-Complementation Assay for Farnesoid X receptor/SRC-1 Co-activator (AID 2283383)
Outline: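 Readings were taken 8 h after dosing HEK293T cells in a split-reporter complementation format pairing FXR with SRC-1. Increased fluorescence relative to DMSO-treated wells defined activity.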

[6] = biological target: Retinoic acid receptor RXR-alpha (Homo sapiens) (UniProt P19793); assay: OT_NURR1_NURR1RXRa_0480: Odyssey Thera (OT) 8-hour HEK293T Protein Complementation Assay for Nurr1/retinoid X receptor (RXR) (AID 2283385)
Outline: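 Gain in fluorescent complementation signal over DMSO, measured 8 hours after chemical dosing of human kidney HEK293T cells, indicated enhanced Nurr1–RXRα association.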

[7] = biological target: Retinoic acid receptor RXR-alpha (Homo sapiens) (UniProt P19793); assay: OT_NURR1_NURR1RXRa_1440: Odyssey Thera (OT) 24-hour HEK293T Protein Complementation Assay for Nurr1/retinoid X receptor (RXR) (AID 2283386)
Outline: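 Cell-based binding reporter: HEK293T cells, 24 h exposure, fluorescence-detected fragment complementation, DMSO as baseline.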

[8] = biological target: Peroxisome proliferator-activated receptor gamma (Homo sapiens) (UniProt P37231); assay: OT_PPARg_PPARgSRC1_0480: Odyssey Thera (OT) 8-hour Protein-Complementation Assay for Peroxisome Proliferator-activated Receptor Gamma / SRC-1 Co-activator (AID 2283387);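 also: nuclear to cytoplasmic split Venus YFP fluorescence ratio reporting PPARg SRC-1 interaction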
Outline: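 Read-out: 488 nm N/C fluorescence ratio from complemented Venus YFP fragments, ≥350 cells per image, gain-of-signal fitted against DMSO baseline. Fusions of PPARg/SRC-1 with IFP1/IFP2 expressed transiently in HEK293T; compounds applied 8 h.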

[9] = biological target: Peroxisome proliferator-activated receptor gamma (Homo sapiens) (UniProt P37231); assay: OT_PPARg_PPARgSRC1_1440: Odyssey Thera (OT) 24-hour Protein-Complementation Assay for Peroxisome Proliferator-activated Receptor Gamma/ SRC-1 Co-activator (AID 2283388);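 also: nuclear to cytoplasmic ratio of reconstituted Venus YFP fluorescence in fixed imaged cells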
Outline: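 Protein-fragment complementation between PPARg and coactivator SRC-1 was measured by fluorescence imaging in transiently transfected HEK293T cells after 24 h treatment. Signal was quantified as N/C ratio in the 488 nm channel, with DMSO as negative control.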

[10] = CEETOX_H295R_11DCORT: CeeTox H295R High-throughput Steroidogenesis Assay for 11-Deoxycortisol (11DCORT) (AID 2283432; active = hit-call score of the fitted dose curve at least 0.9, where 1 is the maximum; inactive = score below 0.9;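 as to AC50: 11-deoxycortisol secreted into the medium measured by LC-MS/MS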); conditions: actives raise or lower the signal
Outline: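 H295R cells; 10 uM forskolin prestim 48 h; compound in 0.1% DMSO 48 h; media extracted with MTBE; 11-deoxycortisol by LC-MS/MS, 7-point standard curve; gain/loss vs DMSO baseline; viability by MTT in same wells.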

[11] = CEETOX_H295R_OHPREG: CeeTox H295R High-throughput Steroidogenesis Assay for OH-Pregnenolone (OHPREG) (AID 2283434; active = hit-call score of the fitted dose curve at least 0.9, where 1 is the maximum; inactive = score below 0.9); conditions: actives raise or lower the signal
Outline: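 Secreted 17alpha-hydroxypregnenolone measured by HPLC-MS/MS after liquid-liquid extraction. Human adrenal H295R cells received 48 h forskolin (10 uM) stimulation before 48 h chemical exposure at 0.1% final DMSO; MTT viability in same wells; bidirectional fit against DMSO.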

[12] = CEETOX_H295R_OHPROG: CeeTox H295R High-throughput Steroidogenesis Assay for OH-Progesterone (OHPROG) (AID 2283435; active = hit-call score of the fitted dose curve at least 0.9, where 1 is the maximum; inactive = score below 0.9;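 as to AC50: 17alpha-hydroxyprogesterone secreted into medium measured by HPLC-MS/MS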); conditions: actives raise or lower the signal
Outline: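 Human adrenocortical H295R cells, passage 10 or lower, were treated with chemical for 48 h after forskolin priming, and hormone output in the medium was quantified by LC-MS/MS.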

[13] = CEETOX_H295R_ANDR: CeeTox H295R High-throughput Steroidogenesis Assay for Androstenedione (ANDR) (AID 2283436; active = hit-call score of the fitted dose curve at least 0.9, where 1 is the maximum; inactive = score below 0.9); conditions: actives raise or lower the signal
Outline: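 Medium from 48 h chemical-treated H295R adrenal cells was extracted with MTBE and androstenedione measured by LC-MS/MS. Activity was fit in both directions relative to DMSO. Cytotoxic concentrations were re-tested after dilution until MTT viability reached ≥70%.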

[14] = CEETOX_H295R_CORTIC: CeeTox H295R High-throughput Steroidogenesis Assay for Corticosterone (CORTIC) (AID 2283437; active = hit-call score of the fitted dose curve at least 0.9, where 1 is the maximum; inactive = score below 0.9); conditions: actives raise or lower the signal
Outline: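 Medium corticosterone was quantified by tandem mass spectrometry following 48 hours of chemical exposure (0.1% DMSO) in human H295R cells previously stimulated 48 hours with 10 uM forskolin. Viability checked by MTT; chemicals diluted and retested when viability fell below 70%.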

[15] = CEETOX_H295R_CORTISOL: CeeTox H295R High-throughput Steroidogenesis Assay for Cortisol (AID 2283438; active = hit-call score of the fitted dose curve at least 0.9, where 1 is the maximum; inactive = score below 0.9;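 also: cortisol secreted into medium quantified by LC-MS/MS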); conditions: actives raise or lower the signal
Outline: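 Steroidogenesis in H295R, per modified OECD 456: 48 h forskolin (10 uM), then 48 h exposure, 0.1% DMSO. Cortisol by extraction and tandem MS; viability by MTT (570/650 nm); cytotoxic chemicals diluted and re-tested.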

[16] = CEETOX_H295R_DOC: CeeTox H295R High-throughput Steroidogenesis Assay for DOC (AID 2283439; active = hit-call score of the fitted dose curve at least 0.9, where 1 is the maximum; inactive = score below 0.9); conditions: actives raise or lower the signal
Outline: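 H295R, fsk 10 uM ×48 h pre, cmpd ×48 h (0.1% DMSO). Media → MTBE extr. → LC-MS/MS, DOC. Bidirectional fit vs DMSO; MTT viability same wells, re-test diluted if <70%.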

[17] = CEETOX_H295R_ESTRADIOL: CeeTox H295R High-throughput Steroidogenesis Assay for Estradiol (AID 2283440; active = hit-call score of the fitted dose curve at least 0.9, where 1 is the maximum; inactive = score below 0.9;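 also: estradiol secreted into medium quantified by LC-MS/MS after dansyl derivatisation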); conditions: actives raise or lower the signal
Outline: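 Estradiol secreted into the medium was measured by tandem mass spectrometry after liquid-liquid extraction and dansylation. Human H295R cells had been forskolin-primed (10 uM, 48 h) before a 48 h chemical exposure with 0.1% DMSO.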

[18] = biological target: human Norepinephrine Transporter (NET), SLC6A2 (gene 6530) (UniProt P23975); assay: NVS_TR_hNET: NovaScreen (NVS) Transporter Assay for human Norepinephrine Transporter (NET) (AID 2283377);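 also: cell-free membrane protein extracted from CHO cells expressing human NET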;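 as to AC50: displacement of radioligand from human NET seen as loss of scintillation signal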
Outline: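 Single-concentration duplicate screen at 25 uM, then concentration-response for actives; displacement of specific radioligand from human NET in CHO membrane extracts, filter-based scintillation detection at 1 h relative to DMSO.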

Measured: AC50

Chain of Peroxisome proliferator-activated receptor gamma (Homo sapiens) (P37231 whole entry, looked up, the tested form may be a part): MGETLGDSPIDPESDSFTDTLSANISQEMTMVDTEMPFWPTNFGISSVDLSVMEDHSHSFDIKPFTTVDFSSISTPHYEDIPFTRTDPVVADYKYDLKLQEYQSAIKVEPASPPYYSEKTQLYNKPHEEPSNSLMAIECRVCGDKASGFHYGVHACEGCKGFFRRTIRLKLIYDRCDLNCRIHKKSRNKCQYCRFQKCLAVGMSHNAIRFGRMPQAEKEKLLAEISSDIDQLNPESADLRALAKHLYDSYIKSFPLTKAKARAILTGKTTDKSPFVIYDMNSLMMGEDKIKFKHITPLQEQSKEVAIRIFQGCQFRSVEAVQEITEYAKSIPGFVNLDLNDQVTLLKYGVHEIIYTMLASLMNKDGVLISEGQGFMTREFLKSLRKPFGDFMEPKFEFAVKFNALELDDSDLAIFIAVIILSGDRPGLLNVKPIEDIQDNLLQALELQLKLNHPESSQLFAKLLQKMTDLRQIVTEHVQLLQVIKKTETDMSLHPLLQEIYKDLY
Chain of Bile acid receptor (Homo sapiens) (Q96RI1 whole entry, looked up): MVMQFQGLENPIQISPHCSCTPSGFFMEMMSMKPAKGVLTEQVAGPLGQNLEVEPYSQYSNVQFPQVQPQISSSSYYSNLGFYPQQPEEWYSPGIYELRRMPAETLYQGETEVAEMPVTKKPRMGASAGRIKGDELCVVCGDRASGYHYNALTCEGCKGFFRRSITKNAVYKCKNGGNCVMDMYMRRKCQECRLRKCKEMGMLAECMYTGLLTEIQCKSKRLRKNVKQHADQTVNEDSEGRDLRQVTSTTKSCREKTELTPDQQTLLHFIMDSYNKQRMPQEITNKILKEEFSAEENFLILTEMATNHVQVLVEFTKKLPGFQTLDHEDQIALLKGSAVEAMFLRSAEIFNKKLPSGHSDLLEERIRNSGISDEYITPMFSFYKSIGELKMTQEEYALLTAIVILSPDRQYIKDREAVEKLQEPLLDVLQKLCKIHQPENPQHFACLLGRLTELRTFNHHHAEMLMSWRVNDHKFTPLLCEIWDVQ
Chain of Estrogen receptor (Homo sapiens) (P03372 whole entry, looked up): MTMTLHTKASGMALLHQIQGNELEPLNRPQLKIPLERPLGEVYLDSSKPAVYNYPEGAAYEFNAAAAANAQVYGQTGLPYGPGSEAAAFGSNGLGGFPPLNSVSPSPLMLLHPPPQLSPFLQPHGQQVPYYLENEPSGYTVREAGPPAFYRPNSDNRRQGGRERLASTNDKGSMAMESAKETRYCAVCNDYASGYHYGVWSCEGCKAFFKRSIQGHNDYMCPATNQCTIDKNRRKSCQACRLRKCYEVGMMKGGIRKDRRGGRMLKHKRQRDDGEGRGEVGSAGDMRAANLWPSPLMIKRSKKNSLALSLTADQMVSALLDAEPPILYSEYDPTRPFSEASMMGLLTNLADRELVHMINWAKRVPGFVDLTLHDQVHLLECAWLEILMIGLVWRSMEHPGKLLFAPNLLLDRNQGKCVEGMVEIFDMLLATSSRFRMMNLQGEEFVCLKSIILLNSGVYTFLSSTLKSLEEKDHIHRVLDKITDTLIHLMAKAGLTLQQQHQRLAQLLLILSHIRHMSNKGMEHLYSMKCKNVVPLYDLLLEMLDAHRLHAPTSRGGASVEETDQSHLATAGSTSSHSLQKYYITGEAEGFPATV
Chain of human Dopamine Transporter (DAT), SLC6A3 (gene 6531) (Q01959 whole entry, looked up): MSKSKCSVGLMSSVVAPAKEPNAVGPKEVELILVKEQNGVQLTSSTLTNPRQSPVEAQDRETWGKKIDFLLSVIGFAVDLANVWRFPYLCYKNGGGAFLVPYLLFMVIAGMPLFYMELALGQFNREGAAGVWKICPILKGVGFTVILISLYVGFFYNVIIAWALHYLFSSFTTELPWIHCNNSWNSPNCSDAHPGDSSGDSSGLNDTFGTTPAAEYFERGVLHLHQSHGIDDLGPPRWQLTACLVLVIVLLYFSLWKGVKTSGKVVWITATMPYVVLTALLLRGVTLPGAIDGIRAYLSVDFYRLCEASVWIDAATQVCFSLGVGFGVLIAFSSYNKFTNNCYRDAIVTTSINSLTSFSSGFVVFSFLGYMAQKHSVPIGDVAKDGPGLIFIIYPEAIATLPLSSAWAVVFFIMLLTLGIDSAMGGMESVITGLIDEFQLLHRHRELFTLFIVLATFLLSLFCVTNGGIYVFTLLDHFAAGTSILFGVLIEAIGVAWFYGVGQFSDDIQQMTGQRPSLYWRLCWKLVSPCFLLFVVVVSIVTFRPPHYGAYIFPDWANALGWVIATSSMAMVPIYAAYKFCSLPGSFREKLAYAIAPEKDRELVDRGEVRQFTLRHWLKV
Chain of Retinoic acid receptor RXR-alpha (Homo sapiens) (P19793 whole entry, looked up, the tested form may be a part): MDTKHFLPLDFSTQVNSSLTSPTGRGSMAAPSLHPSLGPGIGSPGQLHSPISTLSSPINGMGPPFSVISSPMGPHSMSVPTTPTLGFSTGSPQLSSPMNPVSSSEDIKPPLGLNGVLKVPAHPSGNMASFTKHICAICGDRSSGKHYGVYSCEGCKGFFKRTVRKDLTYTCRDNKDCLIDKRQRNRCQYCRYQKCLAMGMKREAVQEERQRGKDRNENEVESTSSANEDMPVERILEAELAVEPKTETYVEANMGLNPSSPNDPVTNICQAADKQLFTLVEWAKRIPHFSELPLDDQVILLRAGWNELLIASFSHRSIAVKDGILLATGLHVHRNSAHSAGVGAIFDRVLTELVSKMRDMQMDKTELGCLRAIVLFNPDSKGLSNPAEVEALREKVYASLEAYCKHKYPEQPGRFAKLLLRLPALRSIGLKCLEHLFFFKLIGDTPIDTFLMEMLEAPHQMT
Chain of human Norepinephrine Transporter (NET), SLC6A2 (gene 6530) (P23975 whole entry, looked up): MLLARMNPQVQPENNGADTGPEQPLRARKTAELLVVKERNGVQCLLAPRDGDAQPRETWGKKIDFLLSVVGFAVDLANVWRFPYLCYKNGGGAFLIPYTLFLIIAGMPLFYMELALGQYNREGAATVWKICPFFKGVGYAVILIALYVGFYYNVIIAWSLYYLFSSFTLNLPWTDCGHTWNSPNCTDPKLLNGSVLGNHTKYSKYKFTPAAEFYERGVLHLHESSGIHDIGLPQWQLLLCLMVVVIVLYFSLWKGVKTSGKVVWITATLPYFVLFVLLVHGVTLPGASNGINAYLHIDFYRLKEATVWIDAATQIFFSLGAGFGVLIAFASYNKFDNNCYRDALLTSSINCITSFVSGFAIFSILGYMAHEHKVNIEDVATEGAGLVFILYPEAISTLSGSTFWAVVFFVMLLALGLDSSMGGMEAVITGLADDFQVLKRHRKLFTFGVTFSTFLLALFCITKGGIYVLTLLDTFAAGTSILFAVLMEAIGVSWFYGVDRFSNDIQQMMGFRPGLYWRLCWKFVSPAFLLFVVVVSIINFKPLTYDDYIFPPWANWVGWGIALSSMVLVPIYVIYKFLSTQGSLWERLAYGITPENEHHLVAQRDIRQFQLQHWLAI
Chain of Agonist Androgen Response Element (ARE), AR (gene 367) (P10275 whole entry, looked up): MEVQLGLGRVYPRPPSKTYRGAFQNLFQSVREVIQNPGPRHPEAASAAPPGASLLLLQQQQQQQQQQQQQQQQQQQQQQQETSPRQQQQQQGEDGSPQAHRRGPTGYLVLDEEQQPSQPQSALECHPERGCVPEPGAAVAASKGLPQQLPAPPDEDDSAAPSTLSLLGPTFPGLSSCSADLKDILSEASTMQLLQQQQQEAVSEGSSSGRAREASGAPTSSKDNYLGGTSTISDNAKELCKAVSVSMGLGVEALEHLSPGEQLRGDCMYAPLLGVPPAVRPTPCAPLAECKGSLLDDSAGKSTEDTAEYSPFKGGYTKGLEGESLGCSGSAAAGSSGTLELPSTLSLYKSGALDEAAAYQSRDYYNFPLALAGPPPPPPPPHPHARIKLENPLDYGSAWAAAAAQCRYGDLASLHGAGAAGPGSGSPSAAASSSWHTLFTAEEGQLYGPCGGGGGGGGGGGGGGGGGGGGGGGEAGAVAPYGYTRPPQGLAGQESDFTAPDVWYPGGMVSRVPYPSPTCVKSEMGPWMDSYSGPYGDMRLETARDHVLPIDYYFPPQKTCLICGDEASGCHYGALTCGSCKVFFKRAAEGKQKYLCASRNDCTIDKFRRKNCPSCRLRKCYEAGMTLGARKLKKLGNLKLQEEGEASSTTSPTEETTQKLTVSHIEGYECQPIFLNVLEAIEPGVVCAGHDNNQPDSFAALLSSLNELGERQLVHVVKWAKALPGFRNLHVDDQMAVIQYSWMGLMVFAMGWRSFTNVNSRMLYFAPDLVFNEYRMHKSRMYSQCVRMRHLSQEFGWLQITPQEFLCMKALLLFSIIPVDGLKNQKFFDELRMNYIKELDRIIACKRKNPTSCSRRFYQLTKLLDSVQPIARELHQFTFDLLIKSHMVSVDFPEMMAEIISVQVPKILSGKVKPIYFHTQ

Cc1nn(C)c(Oc2ccccc2)c1C=NOCc1ccc(C(=O)OC(C)(C)C)cc1
inactive: [1] | [2] | [3] | [4] | [6] | [7] | [8] | [9]
active: [5] 7.14 µM | [6] 11.3 µM | [7] 15.7 µM

CSC(=O)c1cccc2nnsc12
active: [11] 55.6 µM | [12] 50 µM | [14] 23 µM
inactive: [2] | [3] | [4] | [6] | [7] | [8] | [9] | [10] | [13] | [15] | [16]

O=C(c1ccc(O)cc1O)c1ccc(O)cc1O
inactive: [2] | [5] | [6] | [7] | [8] | [9]
active: [2] 722 nM and 29.3 µM | [3] 2.11 µM and 2.15 µM and 2.89 µM | [4] 2.24 µM and 2.25 µM and 2.67 µM

CCCCOCCOCCOCc1cc2c(cc1CCC)OCO2
active: [1] 35.7 µM | [5] 33.1 µM | [11] 5 µM
inactive: [2] | [6] | [7] | [8] | [9] | [12] | [13]

C[C@]12CC[C@@H]3c4ccc(O)cc4C[C@@H](CCCCCCCCCS(=O)CCCC(F)(F)C(F)(F)F)[C@H]3[C@@H]1CC[C@@H]2O (stereo partly specified)
inactive: [2] | [5] | [6] | [7] | [8] | [9]
active: [2] 548 nM

CCCCCCC(C)OC(=O)COc1nc(F)c(Cl)c(N)c1Cl (stereo unspecified)
active: [6] 79.2 µM
inactive: [1] | [6] | [7]

C#CCOC(=O)[C@@H](C)Oc1ccc(Oc2ncc(Cl)cc2F)cc1
active: [1] 7.24 µM | [10] 9.92 µM | [12] 9.84 µM | [16] 6.87 µM
inactive: [3] | [4] | [5] | [6] | [7] | [8] | [9] | [11] | [14] | [15] | [17]

S=C(S)NCCNC(=S)S.[Mn+2].[S-]C([S-])=NCCN=C([S-])[S-].[Zn+2]
inactive: [18] | [6] | [7] | [8] | [9] | [10] | [11] | [12] | [14] | [15] | [16]
active: [18] 0.269 µM | [7] 40.2 µM [middle of 4 runs]

CC(=O)[C@H]1CC[C@H]2[C@@H]3CCC4=CC(=O)CC[C@]4(C)[C@H]3CC[C@]12C
inactive: [3] | [4] | [6] | [7] | [8] | [9] | [12] | [17]
active: [11] 7.97 µM

N[C@@H](Cc1cc(I)c(Oc2ccc(O)c(I)c2)c(I)c1)C(=O)O
inactive: [3] | [4] | [8] | [9]

CCCCOC(=O)[C@@H](C)Oc1ccc(Oc2ccc(C(F)(F)F)cn2)cc1
active: [4] 46.5 µM | [5] 58.9 µM
inactive: [3] | [6] | [7] | [8] | [9] | [10] | [11] | [12] | [14] | [15] | [16] | [17]

CCCOC(=O)NCCCN(C)C
inactive: [6] | [7] | [8] | [9]

CCCN(CCC)C(=O)SCC
inactive: [2] | [3] | [4] | [6] | [7] | [8] | [9] | [10] | [11] | [12] | [13] | [14] | [15] | [16] | [17]

O=C(Nc1ccc([N+](=O)[O-])cc1Cl)c1cc(Cl)ccc1O
inactive: [3] | [4] | [6] | [7] | [8] | [9] | [10] | [11] | [12] | [14] | [15] | [16] | [17]
active: [5] 5.91 µM | [6] 1.19 µM | [7] 1.45 µM

COC(=O)c1ccc(I)cc1S(=O)(=O)NC(=O)Nc1nc(C)nc(OC)n1
inactive: [7] | [8] | [9]

C#C[C@]1(O)CC[C@H]2[C@@H]3CCC4=CC(=O)CC[C@@H]4[C@H]3CC[C@@]21CC
active: [3] 15.1 µM and 8.91 µM | [4] 12.1 µM and 46.1 µM and 5.67 µM | [11] 2.42 µM | [15] 2.4 µM
inactive: [3] | [4] | [6] | [7] | [8] | [9] | [10] | [12] | [14] | [16]

C[C@]12C[C@H](O)[C@H]3[C@@H](CCC4=CC(=O)CC[C@@]43C)[C@@H]1CC[C@@H]2C(=O)CO
inactive: [3] | [4] | [5] | [6] | [7] | [8] | [9] | [15] | [16]
active: [5] 32.3 µM | [10] 34.4 µM | [11] 16.1 µM | [12] 72.2 µM | [14] 1.04 µM
